# Measured values reported in PubChem BioAssay (NCATS).
# Records with an inconclusive call do not appear. A call without a number means that no potency is given here. The source made the active and inactive calls. Unless noted, the call rests on the fitted dose curve; in most records, active means well fitted cell-killing curve with a large enough effect; inconclusive means small, poorly fitted or top-dose-only effect; inactive means flat fitted curve, though single readings scatter.
# How the values were obtained:
# [1] = Cell Viability - LYMP2-021 (AID 974);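 further: compound exposure lasts 24 hours at 37 °C; nearly all actives have a fitted effect of over 55% in size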
# Summary of the method: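 Concentration-response cytotoxicity in a human lymphoblastoid line: 24 hr treatment at 37 C in complete culture medium, tetraoctylammonium bromide as positive control, luminescent ATP quantitation as viability measure.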
# [2] = Cell Viability - LYMP2-023 (AID 975);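 further: cellular ATP measured by luciferase luminescence as viability proxy; series mostly up to about 92 µM; cells exposed to compound for 24 hours at 37 °C; nearly all actives have a fitted effect of over 55% in size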
# Summary of the method: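 Concentration-dependent drop in intracellular ATP measures acute cytotoxicity in a human lymphoblastoid line treated for 24 hours in complete culture medium. AC50 values are taken from Hill-equation fits of qHTS data.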
# [3] = Cell Viability - LYMP2-002 (AID 977); further: series mostly up to about 92 µM
# Summary of the method: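 Luminescent ATP readout (CellTiter-Glo, 30 min room temperature) after 24 h compound exposure at 37 C of a human lymphoblastoid line, 2500 cells/well. AC50 values derived by standard Hill fitting of qHTS concentration-response data.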
# [4] = Cell Viability - LYMP2-006 (AID 978);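 further: series mostly up to about 92 µM; cells exposed to compound for 24 hours; nearly all actives have a fitted effect of over 60% in size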
# Summary of the method: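 Human lymphoblastoid cells (LYMP2-006), 2500/well in complete medium, were treated with compound for 24 hr at 37 C. Cellular ATP was read by CellTiter-Glo luminescence after 30 min, and AC50 values came from Hill-equation fits of concentration-response data.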
# [5] = Cell Viability - LYMP2-007 (AID 979);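 further: cells exposed to compound for 24 h before reading; nearly all actives have a fitted effect of over 60% in size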
# Summary of the method: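 Acute toxicity is scored as a concentration-dependent fall in intracellular ATP in human lymphoblastoid cells treated 24 hr at 37 C, measured by luciferase luminescence; Hill-equation modelling yields AC50.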
# [6] = Cell Viability - LYMP2-008 (AID 980); further: nearly all actives have a fitted effect of over 60% in size
# Summary of the method: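 Acute cytotoxicity is scored as concentration-dependent loss of cellular ATP in a human lymphoblastoid line after 24 hr treatment at 37 C. ATP is quantified by luciferase luminescence.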
# [7] = Cell Viability - LYMP2-010 (AID 981);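 further: cells exposed to compound for 24 hours at 37 °C; nearly all actives have a fitted effect of over 55% in size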
# Summary of the method: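 Acute toxicity is scored as a concentration-dependent loss of cellular ATP in human lymphoblastoid cells after 24 hr compound exposure in complete medium. Tetraoctylammonium bromide is the positive control.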
# [8] = Cell Viability - LYMP2-012 (AID 982);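 further: cellular ATP by luciferase luminescence where a drop means cytotoxicity; cells exposed to compound for one day before reading; nearly all actives have a fitted effect of over 55% in size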
# [9] = Cell Viability - LYMP2-014 (AID 983); further: series mostly up to about 92 µM; nearly all actives have a fitted effect of over 50% in size
# Summary of the method: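 Decrease in intracellular ATP after 24 hr treatment at 37 C, measured by luciferase luminescence, indicated cytotoxicity. Concentration-response data were fitted with the standard Hill equation to give AC50.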
# [10] = Cell Viability - LYMP2-016 (AID 984)
# Summary of the method: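 Human lymphoblastoid LYMP2-016 cells, 2500 per well, treated with compounds for 24 h at 37 C. Viability read as intracellular ATP by CellTiter-Glo luminescence after 30 min at room temperature; AC50 from Hill fits of concentration-response.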
# [11] = Cell Viability - LYMP2-018 (AID 985);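 further: compound exposure lasted 24 hr at 37 °C; nearly all actives have a fitted effect of over 50% in size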
# Summary of the method: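 Acute cytotoxicity is scored as a concentration-dependent drop in intracellular ATP after 24 hr exposure of the lymphoblastoid line in complete culture medium, measured by luciferase luminescence. Potency is expressed as AC50 from Hill modelling.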
# [12] = Cell Viability - LYMP2-020 (AID 986)
# Summary of the method: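 Acute cytotoxicity in a human lymphoblastoid line is scored as a concentration-dependent fall in cellular ATP after 24 hr at 37 C in complete medium. The positive control is tetraoctylammonium bromide, and potency is given as Hill-fit AC50.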
# [13] = Cell Viability - LYMP2-022 (AID 987); further: nearly all actives have a fitted effect of over 55% in size
# Summary of the method: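 Acute toxicity in a human lymphoblastoid line is scored as decreased intracellular ATP after 24 hr compound treatment at 37 C. ATP is measured by CellTiter-Glo luminescence; curves are fitted with the Hill equation to give AC50.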
# [14] = Cell Viability - LYMP2-026 (AID 989); further: nearly all actives have a fitted effect of over 50% in size
# Summary of the method: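 Concentration-dependent loss of intracellular ATP in human lymphoblastoid cells after 24 hr at 37 C, quantified by luciferase luminescence. AC50 derived from standard Hill equation.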
# [15] = Cell Viability - LYMP1-002 - Assay at 40 hr (AID 994); further: nearly all actives have a fitted effect of over 60% in size
# Summary of the method: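 Viability in the human lymphoblastoid line was measured as intracellular ATP via CellTiter-Glo after 40 hr compound exposure. Tetraoctylammonium bromide served as positive control.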
# [16] = qHTS Assay for Identification of Small Molecule Inducers of Hypoxia Response (AID 2120; active means well fitted curve in the direction sought with a large enough effect in the signal ratio, with a control signal flat, not every such curve was filed as active; the % refers to the signal ratio)
# Summary of the method: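 Induction of beta-lactamase reporter activity was measured in CellSensor HRE-bla ME-180 cells after 17 h compound treatment at 37 degrees C, using CCF4 substrate and the 460nm/530nm emission ratio to derive AC50 values.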
# [17] = target: Bile acid receptor (Homo sapiens) (UniProt Q96RI1); assay: qHTS assay for small molecule antagonists of farnesoid X receptor signaling (AID 588526; calls by dose curve)
# Chain of Bile acid receptor (Homo sapiens) (Q96RI1 whole entry, looked up): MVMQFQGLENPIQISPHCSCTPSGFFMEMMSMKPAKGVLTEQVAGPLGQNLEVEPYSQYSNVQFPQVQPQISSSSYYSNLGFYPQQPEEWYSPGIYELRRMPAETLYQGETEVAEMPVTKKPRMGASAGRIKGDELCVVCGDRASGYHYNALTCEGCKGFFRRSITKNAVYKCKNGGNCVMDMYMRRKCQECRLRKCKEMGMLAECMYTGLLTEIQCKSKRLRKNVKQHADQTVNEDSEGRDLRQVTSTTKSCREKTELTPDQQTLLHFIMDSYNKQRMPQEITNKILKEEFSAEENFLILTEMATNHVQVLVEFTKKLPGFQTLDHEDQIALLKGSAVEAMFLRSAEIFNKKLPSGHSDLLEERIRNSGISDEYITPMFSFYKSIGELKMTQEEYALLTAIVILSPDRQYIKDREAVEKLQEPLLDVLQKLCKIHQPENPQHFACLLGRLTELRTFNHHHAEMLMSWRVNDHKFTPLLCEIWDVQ
# Summary of the method: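 Concentration-response titrations were fitted to the Hill equation for half-maximal inhibition and maximal response, with data normalised to 50 uM chenodeoxycholic acid and DMSO control wells. Cells: FXR-UAS-bla HEK293T, dialyzed FBS.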
# [18] = target: Bile acid receptor (Homo sapiens) (UniProt Q96RI1); assay: qHTS assay for small molecule agonists of farnesoid X receptor signaling (AID 588527; calls by dose curve; further: series mostly up to about 77 µM); conditions: HEK293T FXR-UAS-bla, beta-lactamase ratio, 16 h; activation: stronger effect = higher value
# Summary of the method: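 Agonist-mode beta-lactamase reporter in GeneBLAzer FXR-UAS-bla HEK293T cells, titration up to 92 uM, 16 h exposure at 37 C, CCF4 fluorescence. Response scaled to DMSO (0%) and 100 uM chenodeoxycholic acid (100%), then Hill-fitted for EC50 and efficacy.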
# [19] = target: Vitamin D3 receptor (Homo sapiens) (UniProt P11473); assay: qHTS assay for small molecule antagonists of vitamin D receptor signaling (AID 588541; calls by dose curve;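 further: receptor activated by calcitriol during compound treatment; series mostly up to about 77 µM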)
# Chain of Vitamin D3 receptor (Homo sapiens) (P11473 whole entry, looked up): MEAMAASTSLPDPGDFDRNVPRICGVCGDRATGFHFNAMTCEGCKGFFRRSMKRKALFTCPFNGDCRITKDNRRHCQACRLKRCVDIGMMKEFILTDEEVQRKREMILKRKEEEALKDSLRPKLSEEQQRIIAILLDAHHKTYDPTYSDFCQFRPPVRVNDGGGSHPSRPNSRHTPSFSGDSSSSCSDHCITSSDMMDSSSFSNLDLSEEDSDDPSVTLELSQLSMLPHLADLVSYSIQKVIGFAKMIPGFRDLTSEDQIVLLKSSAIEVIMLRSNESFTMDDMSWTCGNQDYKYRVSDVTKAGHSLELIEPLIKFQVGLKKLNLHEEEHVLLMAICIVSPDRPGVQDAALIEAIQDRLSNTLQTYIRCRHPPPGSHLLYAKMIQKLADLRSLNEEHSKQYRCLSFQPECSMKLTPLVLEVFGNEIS
# Summary of the method: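 VDR-UAS-bla HEK293T cells (2000/well, 2% charcoal-stripped FBS) were treated with titrated compounds plus 1-alpha,25-dihydroxyvitamin D3 (50 nM or 3 nM final) for 16 h at 37 C. CCF4 beta-lactamase fluorescence was read; Hill fits gave IC50.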
# [20] = target: Vitamin D3 receptor (Homo sapiens) (UniProt P11473); assay: qHTS assay for small molecule agonists of vitamin D receptor signaling (AID 588543; calls by dose curve)
# Summary of the method: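 VDR-UAS-bla HEK293T cells, 2000/well, 2% charcoal-stripped FBS; compound titration 16 h at 37 C; CCF4 beta-lactamase ratio read. Normalized to 50 nM 1-alpha,25-dihydroxyvitamin D3 (100%) and DMSO; Hill fit gives EC50, efficacy.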
# [21] = qHTS assay for small molecule agonists of retinoid X receptor alpha signaling (AID 588544); conditions: HEK293T RXRa-UAS-bla, beta-lactamase reporter, 18 h; 530 nm emission
structure (smiles),measurement,setting,value
O=Cc1ccccc1,outcome,[1],inactive
same,outcome,[2],inactive
same,outcome,[3],inactive
same,outcome,[4],inactive
same,outcome,[5],inactive
same,outcome,[6],inactive
same,Potency,[7],inactive
same,outcome,[8],inactive
same,outcome,[9],inactive
same,outcome,[10],inactive
same,outcome,[11],inactive
same,outcome,[12],inactive
same,outcome,[13],inactive
same,outcome,[14],inactive
same,Potency,[15],inactive
same,outcome,[16],inactive
same,Potency,[17],inactive
same,activation,[18],-1.64% (inactive)
same,outcome,[19],inactive
same,Potency,[20],inactive
same,max response,[21],10.9%
